Our source for the Percent Effect values is ChEMBL document CHEMBL3988442, “University of Dundee, Small-Polar-MMV Screening Library” (2021).

The target of test [1] is T1, Aspartate--tRNA(Asp/Asn) ligase (Mycobacterium tuberculosis (strain ATCC 25618 / H37Rv)) (UniProt P9WFW3). Also: in the data most compounds retested in dose-response had high values.
T1 sequence (whole entry): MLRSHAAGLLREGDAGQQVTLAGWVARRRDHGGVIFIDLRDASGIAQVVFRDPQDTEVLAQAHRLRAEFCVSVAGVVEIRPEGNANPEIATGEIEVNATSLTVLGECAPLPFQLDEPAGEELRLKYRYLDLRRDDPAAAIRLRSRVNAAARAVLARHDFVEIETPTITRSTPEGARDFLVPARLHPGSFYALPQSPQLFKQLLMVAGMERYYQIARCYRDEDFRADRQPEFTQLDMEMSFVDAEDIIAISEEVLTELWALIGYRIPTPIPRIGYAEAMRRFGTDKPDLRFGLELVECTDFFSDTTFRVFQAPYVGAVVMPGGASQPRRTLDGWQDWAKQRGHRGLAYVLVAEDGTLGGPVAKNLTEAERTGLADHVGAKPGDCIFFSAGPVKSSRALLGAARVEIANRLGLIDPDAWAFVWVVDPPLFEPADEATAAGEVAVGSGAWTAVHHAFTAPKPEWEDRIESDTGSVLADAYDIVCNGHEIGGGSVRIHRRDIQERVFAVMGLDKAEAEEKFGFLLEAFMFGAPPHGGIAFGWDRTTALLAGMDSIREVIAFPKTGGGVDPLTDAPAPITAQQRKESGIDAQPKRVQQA
The test is described as follows: Assay for Asp RNA synthetase-1 from Mycobacterium tuberculosis. The settings on record: 30 µM. On the set-up: scale not given: direction of the effect not stated beside the values. Format: functional.

For test [2], the target named is Shiga toxin 2 (Escherichia coli O157:H7) (UniProt P09385+P09386). The test is described as follows: E. coli 0.157:H7 Shiga Toxin SOP - stx2 screening assay. Format: functional. On the set-up: scale not given: direction of the effect not stated beside the values. The settings on record: 30 µM.

As for `Cc1noc(C(C)C)c1C(=O)NCC(c1ccsc1)N(C)C` (centres undefined), the Percent Effect in test [1] is 3%; in test [2], -2.68%.
The matching figures for `COCCNc1nc2c(c(NCc3ccncc3)n1)CCNCC2`: 2.58% and -12.3%.
The matching figures for `Cc1ccc(CNCc2ccc(-n3nc(C)cc3C)nc2)cc1`: 1.23% and 22.8%.
The matching figures for `O=C(Cn1cc(C(=O)O)ccc1=O)NCc1ccc(F)c(Cl)c1`: 3.08% and -51.8%.
Regarding `Cc1n[nH]c(C)c1C1COCCN1C(=O)Cc1cccc(F)c1` (centres undefined), the values for the Percent Effect in test [1] and in test [2] were 3.85% and -14.1%, respectively.
`COc1cccc(S(=O)(=O)NC(=O)COC2CCCC2)c1`: the Percent Effect was 2.03% in test [1] and -4.79% in test [2].
The matching figures for `CS(=O)(=O)c1ccc(CNC2CCCN(c3cccnn3)C2)cc1` (centres undefined): -4.64% and 4.3%.
The matching figures for `O=C(Nc1ccccc1OC(F)F)C1=NN(c2ccccc2)C(=O)CN1`: 9.31% and -3.57%.
On to `Cc1ccc(NC2CCN(C(=O)c3n[nH]c4ccccc34)CC2)nn1`, for which the results for the Percent Effect in test [1] and in test [2] were 0.985% and -18.6%, respectively.
In the same order, the values of `c1cc(CNCC2OCCc3cn(CC4CCOCC4)nc32)ccn1` (centres undefined) are 4.2% and -5.21%.
In the same order, the values of `Cn1c(CN2CCCC2)nnc1C1CCCN(C(=O)C2CCOCC2)C1` (centres undefined) are 2.71% and -6.15%.
Consider `CC[C@@H]1N(Cc2ccsc2)CCC[C@]12CCC(=O)N2CCOC`, for which the Percent Effect in test [1] is -5.67%; in test [2], 7.49%.
In the same order, the values of `CN(Cc1nnc(C2CC2)n1C)C1CCN(Cc2ccc(F)cc2)C1` (centres undefined) are 11.8% and 9.62%.
The matching figures for `CCN1CCC(NC(=O)CN2CCCC2Cn2cncn2)CC1` (centres undefined): -1.82% and -12.3%.
The matching figures for `CCc1nc(C)c([C@H]2CN(C)C[C@@H]2C(=O)NCCc2cnccn2)[nH]1`: -1.15% and -9.87%.
With `O=C(NCC1CCS(=O)(=O)C1)c1sccc1-c1ccc(F)cc1` (centres undefined), the Percent Effect was -1.09% in test [1] and -3.87% in test [2].
The matching figures for `COCCN(C)CCN1CC2(CCN(C3CCCOC3)CC2)OC1=O` (centres undefined): 3.6% and -60.6%.
The matching figures for `COc1cc(N2C[C@H]3OCC[C@H]3[C@H](C(=O)NC3CC3)C2)ncn1`: 3.81% and -2.62%.
As to `Cc1cc(C)n(-c2cncc(NCCNC(=O)C(C)C)n2)n1`, the Percent Effect amounted to 8.76% in test [1] and 2.01% in test [2].
In the same order, the values of `Cc1nc(C(=O)N2CCCC(n3cncn3)C2)cs1` (centres undefined) are -3.48% and 1.3%.
In the same order, the values of `CC(C)c1noc(C(C)N2CCN(Cc3ccccc3C#N)CC2)n1` (centres undefined) are -1.01% and 12.5%.
In the case of `CN1CCC(NC(=O)NCc2csc(Br)c2)CC1`, the Percent Effect in test [1] worked out at 6.12%; in test [2], 6.77%.
The matching figures for `O=C(Cn1cccnc1=O)NC(Cc1cccs1)c1ccccn1` (centres undefined): -0.372% and -0.987%.
The matching figures for `CC1CN=C(N2CCN(C(=O)Nc3nc(-c4ccccc4)ns3)CC2)S1` (centres undefined): 3.62% and -38.1%.
The matching figures for `Cn1cc(C2CCCN2CCCc2nc(-c3cccs3)no2)cn1` (centres undefined): 0.756% and 6.08%.
For the compound `CC(C)(C)c1nnc(CN2CCn3c(nnc3C3CC3)C2)o1`, the Percent Effect in test [1] was 8.8%; in test [2], -5.14%.
In the same order, the values of `c1cc(C2CCCN2Cc2nnnn2C2CC2)cs1` (centres undefined) are -4.43% and 5.22%.
`COc1ccc(-c2nc(CN3CCc4c(ncn4C)C3)cs2)cc1`: the Percent Effect is -3.7% in test [1] and -71.2% in test [2].
The matching figures for `CCCN(Cc1ccccc1)Cn1nc(C)c2c(C)onc2c1=O`: 9.28% and 6.54%.
The matching figures for `Cn1c(Cn2ccnc2)nnc1C1CCCN(C2CCCCC2)C1` (centres undefined): -2.02% and -14.9%.
The matching figures for `CCC(C)(NCC(=O)Nc1ccccc1)c1nc(C)cs1` (centres undefined): 1.93% and 15.8%.
With `COCC1CN(C(=O)c2ccoc2C)Cc2nccn2C1` (centres undefined), the Percent Effect in test [1] was 4.54%; in test [2], -11.3%.
The matching figures for `CN(Cc1nc(-c2ccco2)no1)C1CCCN(c2cccnn2)C1` (centres undefined): -3.2% and -26.8%.
In the same order, the values of `Cn1cc(CC2CCN(C(=O)NCc3cn4ccsc4n3)C2)cn1` (centres undefined) are -4.64% and -8.11%.
In the same order, the values of `CCN(CC1CCCO1)C(=O)Nc1cc(C(=O)OC)ccc1F` (centres undefined) are -1.37% and 15.3%.
Regarding `COCCNC(=O)c1sc(Nc2ccc(Cl)cn2)nc1C`, the values for the Percent Effect in test [1] and in test [2] were -1.92% and -31.4%, respectively.
In the same order, the values of `CN(C)c1ccc(CCCNC(=O)Nc2ccc(C#N)cc2)cc1` are -1.77% and -44.4%.
Regarding `CCn1ccnc1CN1C[C@@H](CN2CCCC2)[C@@H](CO)C1`, the Percent Effect in test [1] is -3.33%; in test [2], 6.48%.
As for `CC(O)CN1CCN(C(=O)CN(C)c2ccc(Cl)cn2)CC1` (centres undefined), the Percent Effect in test [1] was 0.546%; in test [2], -10.6%.
On to `CC(C)c1nnc(CN2CCCC2Cn2cncn2)o1` (centres undefined), for which the values for the Percent Effect in test [1] and in test [2] were -1.37% and -22.4%, respectively.
In the same order, the values of `CC(C)(C)c1cnc(CN2CCCC2Cn2cccn2)o1` (centres undefined) are -3.34% and 0.322%.
The matching figures for `Cc1ccc(N(C)C2CCN(C(=O)c3ccsc3)CC2)nn1`: 0.243% and 1.6%.
`O=C(Cn1nc2c(cc1=O)CCCC2)N[C@@H](Cc1ccccc1)C(=O)O`: the figures for the Percent Effect in test [1] and in test [2] were 0.174% and -48%, respectively.
In the same order, the values of `Cc1nc(CNC(=O)NCC(O)c2ccc(F)cc2F)cs1` (centres undefined) are -6.13% and -21.6%.
The matching figures for `CCc1nccn1-c1cncc(C2CCCN2Cc2ccc(F)cc2)n1` (centres undefined): 1.57% and -28.9%.
The matching figures for `Cc1ccc(-c2nc(CN3CCn4c(nnc4C4CC4)C3)co2)cc1`: -1.28% and 10.1%.
Consider `COc1ccc(CC(=O)N2CCCN(c3ccc(C#N)cc3)CC2)cc1`, for which the results for the Percent Effect in test [1] and in test [2] were 5.93% and -7.8%, respectively.
In the same order, the values of `OC(CNCCn1cccn1)c1ccc2c(c1)OCCO2` (centres undefined) are -4.48% and 3.64%.
In the same order, the values of `CSCCCN1CC[C@@H](NC(=O)c2cnccn2)[C@H](O)C1` are -0.39% and 2.82%.
For `Cc1nnc2n1CCN(C(=O)c1cc(Cl)c[nH]1)C2`, the Percent Effect in test [1] is -0.345%; in test [2], 2.46%.
The matching figures for `COc1ncc(CN2CC[C@@](C)(O)[C@H](Oc3cccc(F)c3)C2)cn1`: 6.63% and 13%.
The matching figures for `CC(=O)N1CCC(c2ccnc(Nc3cnccn3)n2)C1` (centres undefined): 1.13% and -14.2%.
Consider `Cc1ccc(F)cc1C(=O)N1C[C@@H](CN2CCOCC2)[C@@H](CO)C1`, for which the Percent Effect in test [1] was -3.12%; in test [2] it was 19.3%.
The matching figures for `CC1CCN(S(=O)(=O)NCCCn2cncn2)CC1`: -2.66% and -6.63%.
In the same order, the values of `NC(=O)CN1CCC(C(=O)N2CCCC(OCc3cccnc3)C2)CC1` (centres undefined) are -13.4% and 18%.
On to `CN(Cc1nnc2n1CCC2)C(=O)Cc1ccc2c(c1)OCCO2`, for which the Percent Effect was determined as 4.23% in test [1] and 18.1% in test [2].
With `CC(C)c1nc(C2CCCN(Cc3nnc(C4CC4)o3)C2)no1` (centres undefined), the Percent Effect was -2.16% in test [1] and -7.91% in test [2].
